# Screens from PubChem BioAssay.
# Bfl-1 A1 inh: inhibitors of the anti-apoptotic protein A1, read as caspase activation; AID 2462; MEF A1-2A-BIM cells, Caspase-Glo 3/7 luminescence, 3 h; percent of clofoctol response, vehicle zero; 330,000 tested, 0.066% active; caspase activation, % (no concentration beside the values);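 active = over half of replicate activation scores above 10%, or exactly half above 10 with the replicate mean above 10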
# AHR act: activates the human aryl hydrocarbon receptor | P35869 | AHR-responsive luciferase reporter cells, luminescence | AID 2796 | 320,000 tested, 2.5% active | activation, % at 5 µM; in the data active = activation above about 47%
# Efflux pump mplx: antifungal efflux pump inhibition, Nile Red retention; S. cerevisiae Candida pump triplex; inhibition, % at 10 µM; 330,000 tested, 0.44% active; AID 485275;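 active = plate passing quality check with inhibition over a set limit, or well fluorescence over plate mean plus 4 SD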;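 note: Nile Red retained in pooled yeast measured as flow cytometry median fluorescence; higher means more Nile Red kept so more efflux inhibition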
# SUMO Mot1 rescue: inhibitors of SUMOylation pathway: yeast Mot1-301 growth rescue | growth rescue, % at 18.8 µM | AID 2716 | S. cerevisiae Mot1-301 growth rescue, ATP luminescence, 38.5C; percent above DMSO median, 100 means doubled | 320,000 tested, 1% active;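 active = every valid replicate shows activation above 250% relative to neutral control wells; inactive = the rest, any valid replicate at or below 250%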
# VLA-4 inh: inhibition in a human VLA-4 binding assay; P13612; VLA-4 expressing cells, ligand binding flow cytometry; inhibition, % (about 7 µM as worked out from the volumes in the protocol); 330,000 tested, 0.2% active; AID 2557; in the data active = inhibition above about 50%
# ALR inh: inhibitors of human sulfhydryl oxidase ALR | P55789 | inhibition, % (no concentration beside the values) | purified ALR, DTT oxidation, H2O2 HRP-luminol luminescence | 290,000 tested, 3.8% active | AID 485317;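 active = mean replicate inhibition above about 79%, with every replicate also reaching it, limit read from the data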
# AHR act confirm: human AHR activation, confirmation; shares compounds with AHR act; human cells, AHR-responsive luciferase reporter, luminescence; activation, % at 9 µM; 2,300 tested, 87% active; AID 2845; in the data active = activation above about 49%;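 note: HepG2 hepatoma cells carrying a DRE-driven firefly luciferase reporter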
# PXR counter: activates human PXR in AHR activator counter-screen; 2,300 tested, 88% active; shares compounds with AHR act; activation, % at 11.6 µM; cell-based PXR reporter, luciferase luminescence; in the data active = activation above about 11%;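 note: human hepatoma DPX-2 cells expressing full-length human PXR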
# Target sequence (O75469 whole entry, looked up): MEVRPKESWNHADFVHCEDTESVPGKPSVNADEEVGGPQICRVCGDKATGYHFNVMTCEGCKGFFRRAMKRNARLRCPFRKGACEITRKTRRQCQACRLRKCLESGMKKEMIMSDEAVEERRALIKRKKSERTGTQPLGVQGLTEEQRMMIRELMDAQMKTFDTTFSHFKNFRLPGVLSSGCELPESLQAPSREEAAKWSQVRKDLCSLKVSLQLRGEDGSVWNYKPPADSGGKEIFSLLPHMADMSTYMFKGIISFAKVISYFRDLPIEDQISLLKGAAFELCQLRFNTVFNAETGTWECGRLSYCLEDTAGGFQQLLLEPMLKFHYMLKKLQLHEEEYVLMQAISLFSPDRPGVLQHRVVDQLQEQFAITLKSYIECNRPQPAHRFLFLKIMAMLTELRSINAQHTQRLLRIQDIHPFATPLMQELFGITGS
# A number is an active result; - = inactive; . = no result shown. Rows were chosen to be rich in hits. Some 7.2% of all compounds tested hit in one or more screens of this group.
SMILES,Bfl-1 A1 inh,AHR act,Efflux pump mplx,SUMO Mot1 rescue,VLA-4 inh,ALR inh,AHR act confirm,PXR counter
O=C(N/N=C/c1cccc(O)c1)c1cc(C2CC2)nc2ccccc12,-,-,-,-,-,-,.,.
Cc1ccc2nc(NCc3ccccc3)[nH]c2c1,-,83.6,-,-,-,98.6,55.4,207.9
NS(=O)(=O)c1ccc(NC(=O)COc2ccc(C(=O)c3ccc(F)cc3)cc2)cc1,-,-,-,-,-,-,.,.
COc1cc(NC(=O)c2cc(CC(C)C)on2)c(OC)cc1Cl,-,91.0,-,-,-,-,85.5,14.9
COCC(=O)Nc1nnc(-c2cccs2)s1,-,80.6,-,-,-,-,94.5,.
COc1cc(C#Cc2c(-c3cncn3C)n(C)c3ccc(-c4ccc5cc[nH]c5c4)cc23)cc(OC)c1,-,106,-,-,-,-,82,23
COc1c(C(=O)Nc2nccs2)ccc2ccccc12,-,84.3,-,-,-,-,149.1,26.8
CC(=O)Nc1cc(-c2nn3c(C)nnc3s2)ccc1C,-,99.0,-,-,-,.,88.6,11.1
Cn1c(SCC(=O)N2CCCCCC2)nc2c([nH]c3ccccc32)c1=O,-,-,-,-,-,.,.,.
Cc1cccc(C(=O)Nc2ccccc2C(=O)OCC(=O)Nc2ccc(C#N)cc2)c1,-,-,-,-,-,-,.,.
Cc1nc(N2CCOCC2)nc(OCCN2CCOCC2)c1[N+](=O)[O-],-,-,-,-,-,-,.,.
O=[N+]([O-])c1cc2c(c(CSc3nnc4ccccn34)c1)OCOC2,-,-,-,-,-,-,.,.
O=C(Nc1cccc(Cl)c1)c1cccnn1,-,109,-,-,-,-,82,.
Clc1ccc2[nH]c3c(NCCN4CCOCC4)ncnc3c2c1,-,80.3,-,-,-,-,92.9,50.7
O=C(C1CCC1)N1CCc2cc(S(=O)(=O)NCCCN3CCCCC3)ccc21,-,-,-,-,-,-,.,.
CC(=O)N1CCc2c(sc(NC(=O)C3CC3)c2-c2nc3ccccc3s2)C1,-,105.8,-,-,-,-,99.7,28.2
O=C(CSc1nnc(NC(=O)c2ccc3c(c2)OCO3)s1)NCc1ccco1,-,82.4,-,-,-,-,-,10.7
O=C(Nc1nnc(-c2ccccn2)o1)c1cccc(Cl)c1,-,-,-,-,-,.,.,.
CN(C(=O)c1nn(C)c2c1CSc1ccccc1-2)c1ccc(F)cc1,-,105.4,-,-,-,-,47.5,64.2
CC1CCC(NC(=O)CNC(=O)c2cccs2)CC1 (centres undefined),-,-,-,-,-,-,.,.
COc1ccc(CCNC(=O)c2cnc3scc(C)n3c2=O)cc1OC,-,104.9,-,-,-,.,94.1,39.7
COc1ccc(C(=O)c2oc3ccccc3c2N)cc1,-,81.6,-,-,-,-,133.2,12.2
Cc1cccc(NS(=O)(=O)c2cc(C(=O)N3CCOCC3)ccc2Cl)c1,-,-,-,-,-,-,.,.
COc1ccccc1NC(=O)CCCC(=O)OC(C)C(=O)c1ccccc1 (centres undefined),-,-,-,-,-,.,.,.
Cc1ccc2c(CC(=O)NCC(=O)Nc3c(C)cccc3C)coc2c1,-,-,-,-,-,-,.,.
SMILES,Bfl-1 A1 inh,AHR act,Efflux pump mplx,SUMO Mot1 rescue,VLA-4 inh,ALR inh,AHR act confirm,PXR counter
C=CCN(C(=O)CC(NC(C)=O)c1ccccc1)c1nc(-c2ccc(S(C)(=O)=O)cc2)cs1 (centres undefined),-,-,-,-,-,-,.,.
O=C(CN1CCCCC1)Nc1c2c(nc3ccccc13)N(c1ccccc1)CC2,-,132.3,-,-,-,-,106.8,38.4
Cc1cc(C)nc(/N=C(\N)Nc2ccc(C)c([N+](=O)[O-])c2)n1,-,122.1,-,-,-,-,83.9,67.7
CN(C)CCCNc1ncnc2scc(-c3ccccc3)c12,-,-,-,-,-,-,.,.
C=CCNC(=O)c1ccccc1NC(=O)c1cccc2ccccc12,-,94.4,-,-,-,-,89.0,83.9
COc1cccc(C(=O)C(C#N)=C(SC)SC)c1,-,-,-,-,-,.,.,.
Clc1ccc2[nH]c3c(N4CCC5(CC4)OCCO5)ncnc3c2c1,-,98.9,-,-,-,.,56.3,33.2
